The test system of the experiment is PPARg:RXRa 90nM:30nM, anti-RXR (NR concentration 90 nM, RXRa partner concentration 30 nM). In words: PBM binding z-score (relative to random genomic background probes); higher = stronger binding; sequences stand for … in GC…GCGATTGACAGCGTAGAATGAAGG
The method in brief: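 Ligand-free nuclear receptor dimers were bound for 1 h to custom Agilent 4×180K protein-binding microarrays. Detection used antibodies against each partner (one per run). Binding z-scores rest on regression-normalized fluorescence, with random background probes as the reference.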
On to CCTAGCAGGCCAGTCTGGGTCACTCAAGGCTTGA, for which the PBM binding z-score is 0.0493.
GCTCGGAGGACAAGGTCCGAGCTTTGTCCGTAGA registered a PBM binding z-score of -1.09.
With AGAATGATGTTACCAAAGATCAGGGAAACGCTTG, the PBM binding z-score stood at 0.313.
In the case of ACTATTAGTTGAGACGAGGGCAACCCATAGGTTG, the PBM binding z-score turned out to be 0.326.
As to CGTCCAGGGTCAAAGGTCAGTGAAGAGATGACGG, the PBM binding z-score was 8.6.
With AGACAAAGTTCACTAGGTAACGTAAGATTCAGCT, the PBM binding z-score amounted to 4.7.
Take GCGACTGGGGCAAAGCAGCTTACCATAAGGTTGG: the PBM binding z-score was found to be 0.688.
With CCTAACGGGTCAAGGTTATAGCACGGGTGGTACG the figure was 2.39; with CTCGAAAGGTCTTGCTCAGGTGAGTATACCAAAC, 0.608; with CAAACTAGGTCACAGATGTCAAAGTCCGTGCGTA, 7.25.
For the sequence TCGGGTAGGTTAGGGGCATTCAGAATGGCGTCGA, the PBM binding z-score amounted to 1.74.
CAAACTAGGTCAAGAGGTCAACGTCCGCTTCCCG had a PBM binding z-score of 8.92.
CCTATTAGTTGACTATAAGGGCAACCGAAGCTCG: the PBM binding z-score is -0.284.
With ATCGAGAGGTCGTGAGGTGAGTATACAGAAAGGC the figure was 1.91; with GGAACGAGGGCAAGTTGATACCAGAGTTTGATGG, 0.594.
ATCTCTAGGTAACCAAGTTGAGTGAATGCCGAAC returned a PBM binding z-score of 0.238.
Regarding ATTACAGGGTCACTAGGCCAGAGTAGGTACGAAT, the PBM binding z-score came to 5.84.
On to GCAAGCAGGCCATTTGGGTCACTCAATGACGGGC, for which the PBM binding z-score was 0.131.
With CGTCAAAGTTTAACTAAGGTAACGTAAAGCACGC the figure was 0.65.
With AGTAGCAGGCCAAGTTTGGGTCACTCAAACAAAG the figure was -0.201; with ATATGTAGGCTAGCTGGGGTCATTCAGACTAGGC, 2.83.
The figure for ATCTCTAGGTAAAAGTTCAGTGATTCCCGAGGAT is 8.09; for GGAACGAGAGCAAGTTGATAGCAGAGTTTGATGG it is -0.721; for TAGCCTAGGTGAGATCGGGCCAGTATACGCTATA it is -0.319.
Sequence CAAACTATGTCACAGAGGTCAAAGTCCGTGCGTA showed a PBM binding z-score of 5.69.
With TCTTGTAGATCAGCAGGTTAAGAAAGCTGGCCAA the figure was 1.66; with TCTAGTGGGTCACGGAGGTCACACACGACGGGTA, 7.51.
CCTACTGGGCCATTCAGAGGTCATTTATCATATG returned a PBM binding z-score of 1.78.
TTACCAAGGTGAGGGTCGTTGATCCCTCTGTAGA: the PBM binding z-score stood at 1.46.
ACCGAAAGGTCGAAGGTGAGTATACCCACCCGAA returned a PBM binding z-score of 3.85.
On to TTACCAAGGTGCAGGTCGTTGATCCCTCTGTAGA, for which the PBM binding z-score was 0.733.
Sequence GCTAGTTGGTCAGTAAAAGGTCACACAACGGTCG returned a PBM binding z-score of 4.66.
AATACAGGGTCATCCTAGGCCAGAGTACGCACAG: the PBM binding z-score was 4.48.
With TTACCAAGGTGAAGGTGGTTGATCCCTCTGTAGA the figure was 1.13.
ACTCGGAGGACAAAGATCAGAGCTACGCCAGTGA: the PBM binding z-score is 1.43.
TCTGCTAGTTCAGTTGGTCAGCTAACGAGCTGCC gave a PBM binding z-score of 0.794.
In turn, GCGACTGGGGCATTAGCAGGTTACCATAACTTAA yielded a PBM binding z-score of 0.0308.
Sequence GCGACTGGGGCAAAGCAGGATACCATAAGGTTGG had a PBM binding z-score of 0.712.
For GCGACTGGGGCAAAGCAGGTGACCATAAGGTTGG, the PBM binding z-score is 0.239.
GCGACTGGGGCAAAGCAGGTTACCAAAAGGTTGG gave a PBM binding z-score of 0.774.

The record behind these values is the supplement of paper PMC6555819.
